Results: PMC5540273 (PLoS ONE, 2017)

How the values were obtained:
Conditions in all cases: concentration: 1 μM, replicates: in singlicate; n = 1
EPHB2 = test system: EPHB2
EPHB3 = test system: EPHB3
EPHB4 = test system: EPHB4
EPHB6 = test system: EPHB6
ERBB2 = test system: ERBB2
ERBB3 = test system: ERBB3
ERBB4 = test system: ERBB4
ERK1 = test system: T1, ERK1
T1 construct: gene MAPK3

ERK2 = test system: T2, ERK2
T2 construct: gene MAPK1

ERK3 = test system: T3, ERK3
T3 construct: gene MAPK6
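Note: KINOMEscan kinase panel screen.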

Compound | %Inh (EPHB2) | %Inh (EPHB3) | %Inh (EPHB4) | %Inh (EPHB6) | %Inh (ERBB2) | %Inh (ERBB3) | %Inh (ERBB4) | %Inh (ERK1) | %Inh (ERK2) | %Inh (ERK3)
Fc1ccc(Nc2nccc(-c3c(-c4ccc(Cl)cc4)nn4ncccc34)n2)cc1F [GW829058] | 17% | 15% | 14% | 23% | 21% | 36% | 0% | 6% | 28% | 0%
CCc1nc(-c2cccc(C)c2)c(-c2ccnc(NC(=O)c3ccccc3)c2)s1 | 4% | 36% | 37% | 100% | 46% | 2% | 34% | 0% | 40% | 4%
Nc1nc(-c2cccnc2)c(-c2ccnc3ccccc23)s1 [GW684083] | 0% | 17% | 11% | 28% | 51% | 20% | 8% | 11% | 4% | 0%
CCC(CC)(CC)n1cnc2c(N)ncnc21 [SKF-97620] | 0% | 18% | 0% | 9% | 20% | 46% | 32% | 0% | 0% | 0%
Clc1cc(Nc2ncnc3cc[nH]c23)ccc1OCc1ccccn1 | 15% | 21% | 25% | 35% | 100% | 24% | 73% | 0% | 18% | 0%
Cn1ccc2ncnc(Oc3ccc(NC(=O)Nc4cccnc4)c(Cl)c3)c21 | 2% | 12% | 10% | 5% | 18% | 2% | 0% | 0% | 11% | 0%
Cl.c1ccc(Cn2ccc3cc(Nc4ncnc5ccccc45)ccc32)cc1 [GW275568] | 6% | 4% | 18% | 33% | 100% | 29% | 88% | 0% | 0% | 4%
O=C(Nc1ccccc1)Nc1ccc(Oc2ccc3nccn3n2)cc1 | 0% | 7% | 7% | 0% | 24% | 0% | 0% | 0% | 0% | 0%
CSc1nn2c(=O)cc(N3CCOCC3)nc2n1Cc1cccc(Cl)c1Cl [GSK2347225] | 0% | 6% | 11% | 52% | 0% | 0% | 0% | 0% | 17% | 15%
COc1ccc(-c2oc3ncnc(N)c3c2-c2ccc(OC)cc2)cc1 [SB-589132] | 0% | 24% | 5% | 36% | 41% | 46% | 33% | 0% | 0% | 6%
CN1CCC(n2cnc(-c3ccc(F)cc3)c2-c2ccnc(NC3CCNCC3)n2)CC1 [SB-229482] | 11% | 4% | 0% | 8% | 32% | 18% | 4% | 0% | 14% | 30%
N#Cc1ccc(Oc2ccc(Nc3ncnc4cc[nH]c34)cc2Cl)cc1 | 8% | 21% | 24% | 33% | 79% | 9% | 76% | 0% | 6% | 0%
Cc1ccc(O)cc1Nc1cc(C(F)(F)F)nc2ccc(-c3ccncc3)cc12 [GW630823] | 3% | 0% | 18% | 9% | 0% | 0% | 0% | 2% | 5% | 9%
O=C(CCO)NCCn1ccc2ncnc(Nc3ccc(Oc4cccc(C(F)(F)F)c4)c(Cl)c3)c21 | 0% | 2% | 3% | 8% | 100% | 0% | 95.9% | 0% | 9% | 0%
Cc1ccc(NC(=O)c2cccc(C#N)c2)cc1-c1ccc(C(=O)Nc2ccncc2)cc1 [GSK1398463] | 13% | 26% | 25% | 2% | 0% | 0% | 32% | 0% | 0% | 5%
Nc1nc(-c2ccc3c(N)n[nH]c3c2)cc(N2CCCCC2)n1 [GSK2228768] | 0% | 0% | 8% | 0% | 2% | 0% | 0% | 0% | 0% | 6%
Fc1cccc(COc2ccc(Nc3ncnc4sc(-c5ccc[nH]5)cc34)cc2Cl)c1 [GW707818] | 15% | 0% | 0% | 16% | 100% | 0% | 88% | 0% | 0% | 3%

Compound | %Inh (EPHB2) | %Inh (EPHB3) | %Inh (EPHB4) | %Inh (EPHB6) | %Inh (ERBB2) | %Inh (ERBB3) | %Inh (ERBB4) | %Inh (ERK1) | %Inh (ERK2) | %Inh (ERK3)
OCCOCCn1ccc2ncnc(Nc3ccc(Oc4cccc(Cl)c4)c(Cl)c3)c21 | 0% | 6% | 0% | 2% | 100% | 0% | 96% | 0% | 0% | 0%
Cc1ccc(C)c(NC(=O)NCCNc2ccnc(Nc3ccc(F)cc3)n2)c1 [GSK1379878] | 0% | 0% | 0% | 11% | 0% | 3% | 38% | 0% | 0% | 0%
C[C@H]1CC[C@@H](C(=O)Nc2ccccc2)CN1c1cc(-c2ccc3c(N)n[nH]c3c2)nc(N)n1 [GSK2283293] | 0% | 24% | 12% | 13% | 25% | 0% | 39% | 0% | 2% | 4%
CC(=O)Nc1n[nH]c2ncc(-c3ccccc3)cc12 [SB-548492] | 0% | 16% | 14% | 36% | 0% | 0% | 29% | 12% | 11% | 1%
O=C(Nc1ccccc1F)NC1CCN(c2ccnc(Nc3ccc(F)cc3)n2)C1 (stereo not drawn) [GSK1379722] | 0% | 17% | 0% | 17% | 30% | 3% | 0% | 100% | 0% | 13%
CCCc1ccc(S(=O)(=O)NC2CCN(c3ccnc(Nc4ccc(OC)cc4)n3)C2)cc1 (stereo not drawn) [GSK1379737] | 10% | 5% | 7% | 31% | 36% | 0% | 24% | 0% | 0% | 79%
Cl.O=S(=O)(c1cccc(F)c1)c1ccc(Nc2ncnc3cc(Br)sc23)cc1Cl [GSK306886] | 42% | 19% | 17% | 0% | 98.7% | 0% | 43% | 0% | 0% | 10%
NC(=O)c1sc(-n2cnc3ccccc32)cc1OCc1ccccc1F [GSK1024306] | 0% | 1% | 0% | 8% | 47% | 18% | 25% | 0% | 0% | 0%
CS(=O)(=O)CCNCc1nc(-c2ccc3ncnc(Nc4ccc(OCc5cccc(F)c5)c(Cl)c4)c3c2)cs1.Cl [GW583340] | 0% | 0% | 5% | 19% | 99.7% | 0% | 99.1% | 0% | 0% | 12%
CNc1nccc(-c2c(-c3ccc(F)cc3)ncn2CCCN2CCOCC2)n1 [SB-222516] | 0% | 0% | 8% | 0% | 0% | 30% | 8% | 7% | 1% | 0%
COC(=O)c1cccc(NC(=O)NCCNc2ccnc(Nc3ccc(F)cc3)n2)c1 [GSK1379883] | 0% | 21% | 6% | 4% | 14% | 15% | 28% | 0% | 11% | 0%
Cn1ccc2ncnc(Nc3ccc(Oc4cccc(Cl)c4)c(Cl)c3)c21 | 4% | 0% | 0% | 4% | 100% | 17% | 97% | 2% | 35% | 6%
Cc1cc(N2CCC(NS(=O)(=O)c3ccc(F)cc3)CC2)nc(Nc2cccc(C#N)c2)n1.O=C(O)C(F)(F)F [GSK1653537] | 0% | 1% | 13% | 8% | 13% | 0% | 0% | 0% | 0% | 7%
Cl.Fc1ccccc1COc1ccc(Nc2ncnc3ccc(-c4nnc(C(F)(F)F)o4)cc23)cc1Cl [GW424170] | 0% | 2% | 0% | 0% | 96.7% | 0% | 70% | 0% | 0% | 7%
Cc1cccc(-c2nc(Nc3ccc4[nH]nnc4c3)c3ccccc3n2)n1 [GW867587] | 0% | 0% | 0% | 0% | 0% | 0% | 11% | 0% | 0% | 0%
COc1ccc(Nc2nccc(N3CCC(NC(=O)c4cccc(NC(C)=O)c4)C3)n2)cc1 (stereo not drawn) [GSK1379732] | 8% | 1% | 11% | 16% | 52% | 30% | 0% | 0% | 0% | 5%
